The values that follow come from ChEMBL document CHEMBL4513216, “Probing the Open Global Health Chemical Diversity Library for Multistage-Active Starting Points for Next-Generation Antimalarials” (ACS Infect Dis, 2020).

Each structure is given as a SMILES string. Screen size: about 68,000 compounds; about 2,700 (4%) showed an effect of 50% or more. The list comes from a sample in which strong results are over-represented; it also holds similar structures and randomly drawn compounds.

The subject of this experiment is Plasmodium berghei. As to the kind of experiment: Screen against P. berghei liver stage (PbLuc), transformed with Luciferase, at 2uM. As to conditions: tested at 2 uM. In kind it is functional, HepG2.
On to `Cc1cc(C)n(C2CN(CC(O)COc3ccc(F)cc3)C2)n1` (stereo unspecified), for which the INHIBITION is on record as 12.31%.
Consider `COc1ccc(CN2CCn3cc(CN4CCCCC4)nc3C2)cc1`, for which the INHIBITION is -5.87%.
For `Cn1nccc1-c1cccc(CC2CCN(S(C)(=O)=O)C2)n1` (stereo unspecified) the value was -30.88%; for `COc1ccc2c(c1)C1(CCN(Cc3cnn(C)c3)CC1)N(C)CC2`, 21.14%.
Consider `Cn1cc(CN2CCCN(C(=O)c3ccc4ccccc4n3)CC2)cn1`, for which the INHIBITION was found to be 30.05%.
Consider `Fc1ccc(-c2noc3c2CN(CC2CC2)CC3)cc1F`, for which the INHIBITION is on record as 21.49%.
For `O=C(c1cccc(C2CCNC2)c1)N1CCC(c2ccncc2)CC1` (stereo unspecified) the value was -0.41%.
For `CC1c2ccc(F)cc2CCN1C(=O)c1[nH]c(=O)[nH]c(=O)c1N` (stereo unspecified) the value was -36.67%; for `Cc1cc(C(=O)N2CCC3(CC2)CN(CCN(C)C)C(=O)O3)nc(C)n1`, 59.03%; for `Cc1nc(NC(=O)c2c3c(nn2C2CCS(=O)(=O)C2)CCC3)sc1C` (stereo unspecified), 20.76%.
As to `CC(=O)N(Cc1noc(C2CC2)n1)C1CCN(Cc2nccn2C)C1` (stereo unspecified), the INHIBITION is recorded as -27.69%.
The result for `CCS(=O)(=O)CCN1CCC(N(C)Cc2ncc(C)o2)C1` (stereo unspecified) reads 31.55%; that for `O=C(c1cccs1)N1CC[C@H]2C[C@@H](c3nnc(C4CC4)o3)O[C@@H]2C1`, 31.41%.
For `Cc1nccn1CCN(C)c1nc(-c2ccc(Cl)cc2)nc2c1CNC2` the value was 19.59%.
As to `Cc1noc(C)c1CNC(=O)N(C)C1CCN(c2ccccc2)C1=O` (stereo unspecified), the INHIBITION amounted to -7.88%.
The result for `Cc1ncc2c(n1)CN(Cc1nnc(-c3ccccc3)o1)CC2` reads 33.5%; that for `Cc1cc(N(C)C)nc(N2CC(n3cccn3)C2)n1`, 35.46%; that for `CCc1noc(C)c1C(=O)N1CCCN(Cc2cscn2)CC1`, -2.47%.
For `COC(=O)c1ccc(N2CCN(C(=O)c3cnn(C)c3)C(C)C2)cc1` (stereo unspecified) the value was 47.57%; for `O=C(c1cscn1)N1CCC2(CN(Cc3ccncc3)C2)C1`, 55.66%; for `Cn1ccc(CN2CCC(NC(=O)C3CCCCC3)CC2)cc1=O`, -24.26%.
For `c1ccc(C(OCCNC2CCc3ncnn3C2)c2ccccc2)cc1` (stereo unspecified) the value was 64.71%.
Turning to `COCCNc1ccc(CC2CCCN(Cc3c[nH]cn3)C2)nn1` (stereo unspecified), the INHIBITION is listed as -35.23%.
Consider `COCCO[C@@H]1CCN(C(=O)c2ccc[nH]2)[C@H]1Cc1cnn(C)c1`, for which the INHIBITION is 66.69%.
Consider `Cc1ncc(C(=O)N2CCCN(Cc3ccccc3F)CC2)c(O)n1`, for which the INHIBITION is on record as 52.74%.
Take `Cn1cccc1CN1CCC2(CCCN(C(=O)Cc3cccnc3)C2)C1` (stereo unspecified): the INHIBITION is -4.92%.
The result for `CCC[C@@H]1CN(Cc2cc3c(cc2OC)OCO3)C[C@H]1C(=O)O` reads -23.34%.
The result for `Cc1noc(CCCNS(=O)(=O)N2CCCC2c2ccco2)n1` (stereo unspecified) reads 41.52%; that for `CCNc1c(NC(=O)NCCOC)c(=O)oc2ccccc12`, -25.41%.
The result for `Cc1nc(-c2cc(Cl)cc3c2OC(CN)C3)c[nH]1` (stereo unspecified) reads 26.74%; that for `Cc1ccc2cc(C3(O)CCN(C(=O)CSC(C)C)CC3)ccc2n1`, 70.17%; that for `CC1(C(N)=O)CCCN(c2cnccn2)C1` (stereo unspecified), -4.8%.
As for `COC(=O)C(C)N1CCCc2cc(OC)ccc2C1` (stereo unspecified), the INHIBITION was 58.69%.
In the case of `O=C(CC1C=CCC1)N1CCc2ncnc(NCc3ccon3)c2CC1` (stereo unspecified), the INHIBITION is 42.26%.
For `c1sc(C2CCCCC2)nc1CN1CCn2c(nnc2C2CC2)C1` the value was 28.65%; for `Cc1nc(C)n(CC2CN(CCc3ccncc3)CCO2)n1` (stereo unspecified), 70.27%; for `Cn1cnnc1S(=O)(=O)C1CCN(C(=O)c2ccco2)CC1`, 31.78%.
For `CCNC(=O)N1CCC(NC(=O)NCCc2cc(F)cc(F)c2)C1` (stereo unspecified) the value was 24.82%; for `Cc1cnn(CC(C)NCc2ccc(OCc3cccnc3)cc2)c1` (stereo unspecified), 16.18%; for `COCCO[C@H]1CCN(c2cc(OC)ncn2)[C@H]1Cc1cccnc1`, 3%.
The result for `Cc1cc(CN(C)C(=O)NC2CCCC2)no1` reads 29.12%; that for `CCC(=O)NCc1cc(Br)ccc1OC(F)F`, 43.8%; that for `Cc1cccc(COc2ccc(C(C)N)cc2)c1` (stereo unspecified), 54.49%.
For the compound `CC(C1CC1)N(C(=O)NCCCn1nc2ccccn2c1=O)C1CC1` (stereo unspecified), the INHIBITION is given as 1.07%.
For `Cn1ccnc1CC1CCCN(Cc2noc(C3CC3)n2)C1` (stereo unspecified) the value was 11.24%; for `Cc1nsc(N2CCN(C(=O)Nc3ccc4[nH]ccc4c3)CC2)n1`, 57.75%; for `COc1ccc2c(C)c(C(=O)NC3CCOCC3)oc2c1`, -8.3%.
The result for `Cc1c(C(=O)NCCCS(C)(=O)=O)cccc1-c1ccccn1` reads 3.63%; that for `CC(NC(=O)CCCc1nc(C(C)(C)C)no1)c1nnc2n1CCC2` (stereo unspecified), 19.04%.
On to `CN(C)CCN1CCCC12CCN(Cc1nccn1C)CC2`, for which the INHIBITION came out at 37.75%.
For `CCCC(NC(=O)c1cc(C)ccc1O)c1nnn[nH]1` (stereo unspecified) the value was -7.9%; for `CCN(Cc1ccccc1)C(=O)CN1CCOC(Cn2cncn2)C1` (stereo unspecified), 32.41%.
For the compound `CC(C)C(=O)NCC(=O)N(C)C1CCCN(CCc2ccccc2)C1` (stereo unspecified), the INHIBITION worked out at 15.44%.
For `CCc1nc(CCNC(=O)NC2CCSCC2)cs1` the value was 50.32%.
The result for `Cc1cc(CC(C)NC(=O)Cc2cc(F)ccc2C)[nH]n1` (stereo unspecified) reads 27.47%; that for `Cc1ccc(OCCNC(=O)C(C)n2cncn2)cc1` (stereo unspecified), 42.11%.
For `CN(C(=O)c1cn(C)cn1)[C@@H]1CCC[C@@H](Oc2ccccc2)[C@@H]1O` the value was 32.81%; for `O=C(c1ncoc1C1CC1)N1CCCN(CCCc2ccccc2)CC1`, 26.3%; for `O=C(NCc1ccccn1)[C@@]12CCO[C@@H]1CCN(c1ncccn1)C2`, -20.87%.
Consider `Cc1cnn(CC(C)NCC(=O)NCCc2cccs2)c1` (stereo unspecified), for which the INHIBITION came out at -28.18%.
For `CC(C)N1CC[C@H]2[C@H](C[C@@H](Cn3cncn3)N2c2nccs2)C1` the value was 27.61%; for `O=C(NCc1ccccc1Cn1cncn1)N1CCCC1`, -9.49%; for `Cc1nc(C)n(C2CCCN(C(=O)c3cscn3)C2)n1` (stereo unspecified), -13.94%.
The result for `Cc1cc(NC(=O)C(C)Nc2cccc(COCc3ccco3)c2)on1` (stereo unspecified) reads 55.52%.
For `CCN1CCN(Cc2coc(-c3cccc(F)c3)n2)CC1` the value was 23.92%; for `O=C(c1ccc(F)cc1F)N1C[C@@H](O)[C@H](N2CCOCC2)C1`, 13.51%.
